The values that follow come from PubChem BioAssay (NCI).

SMILES strings stand for the structures. Compounds without any hit were thinned out: in the full panel of roughly 79,000, 15% have a hit. Values without a mark were called inactive. The source made the active and inactive calls. Rule as the data show it: active = growth inhibition above about 70%; inactive = the rest.

The nature of test [1]: NCI Yeast Anticancer Drug Screen. Data for the rad50 strain (AID 155).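 Also: 0% = growth of vehicle-only cultures of the same strain.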 Particulars: S. cerevisiae rad50 strain growth inhibition, active compounds read high. The method in brief:
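Cells are treated with compound, grown, and their growth is then scored against vehicle-only cultures of the same repair-deficient yeast strain.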

A short description of test [2]: NCI Yeast Anticancer Drug Screen. Data for the mec2-1 strain (AID 157). Particulars: S. cerevisiae mec2-1 strain, active compounds read high. Put shortly: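 Vehicle-treated cultures served as reference for growth inhibition of compound-exposed mec2-1 yeast.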
Test [3] is described as follows: NCI Yeast Anticancer Drug Screen. Data for the sgs1 mgt1 strain (AID 161).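 Also: 0% = growth of cultures given vehicle only.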 The note with it: S. cerevisiae sgs1 mgt1 strain, active compounds read high. Put shortly:
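Inhibition of yeast growth, normalised to vehicle-treated controls, is reported for a strain bearing genetic alterations in DNA damage repair.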

The nature of test [4]: NCI Yeast Anticancer Drug Screen. Data for the cln2 rad14 strain (AID 165).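 Also: 0% = growth equal to vehicle treated cultures.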 The note with it: S. cerevisiae cln2 rad14 strain, active compounds read high. Put shortly: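 Each compound was tested on cln2 rad14 yeast. Inhibition of growth was calculated against vehicle-exposed controls.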
A short description of test [5]: NCI Yeast Anticancer Drug Screen. Data for the bub3 strain (AID 167). The note with it: S. cerevisiae bub3 mutant strain, active compounds read high. The method in brief:
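Part of a panel of yeast mutants defective in DNA damage repair or cell cycle regulation. Each strain is grown with compound, and inhibition is calculated relative to solvent-treated cultures.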

Test [6] can be described thus: NCI Yeast Anticancer Drug Screen. Data for the mlh1 rad18 strain (AID 175). Particulars: S. cerevisiae mlh1 rad18 strain growth inhibition, active compounds read high. The method in brief:
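Vehicle-treated cultures served as the reference for growth inhibition in a yeast strain carrying DNA damage repair alterations exposed to each compound.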

[7] abbreviates: at 5.0 µM (retest, dose inferred, filed as 0.5).
[8] abbreviates: at 50.0 µM (retest, dose inferred, filed as 5.0).

`Cc1cc(-c2ccccc2)cc(C)[n+]1[O-]`: the growth inhibition in test [1] (setting [7]) was -1%; in test [1] (setting [8]), 20%; in test [1] (at 50.0 µM) it was 20.7%; in test [2] (setting [7]) it was -6%; in test [2] (setting [8]) it was 13%; in test [2] (at 50.0 µM), 28.1%. The growth inhibition in test [3] (setting [7]) was -6%; in test [3] (setting [8]) it was 12%; in test [3] (at 50.0 µM), 54.6%; in test [4] (setting [7]), -8%; in test [4] (setting [8]) it was -13%; in test [4] (at 50.0 µM), -31.3%. The growth inhibition is -2% in test [5] (setting [7]); 14% in test [5] (setting [8]); -12.7% in test [5] (at 50.0 µM); -4% in test [6] (setting [7]); 30% in test [6] (setting [8]); 5.4% in test [6] (at 50.0 µM).
With `ClCCN(CCCl)c1ccc(C2N(Cc3ccc(Cl)cc3)CCCN2Cc2ccc(Cl)cc2)cc1`, the growth inhibition in test [1] (setting [7]) was 11%; in test [1] (setting [8]), 56%; in test [1] (at 50.0 µM), 98.5% (active); in test [2] (setting [7]) it was 10%; in test [2] (setting [8]) it was 39%; in test [2] (at 50.0 µM), 98.5% (active). In addition, the growth inhibition was 16% in test [3] (setting [7]); 68% in test [3] (setting [8]); 98.8% (active) in test [3] (at 50.0 µM); 4% in test [4] (setting [7]); 24% in test [4] (setting [8]); 94.9% (active) in test [4] (at 50.0 µM). The growth inhibition was 7% in test [5] (setting [7]); 35% in test [5] (setting [8]); 98.8% (active) in test [5] (at 50.0 µM); 33% in test [6] (setting [7]); 94% (active) in test [6] (setting [8]); 98.4% (active) in test [6] (at 50.0 µM).
For `CCC1(CC)C(=O)[N-]C(=O)[N-]C1=O.[Au+].[Au+].c1ccc([PH+](c2ccccc2)c2ccccc2)cc1.c1ccc([PH+](c2ccccc2)c2ccccc2)cc1`, the growth inhibition in test [1] (setting [7]) was 99% (active); in test [1] (setting [8]) it was 94% (active); in test [1] (at 50.0 µM) it was 1.75%; in test [2] (setting [7]), 99% (active); in test [2] (setting [8]), 97% (active); in test [2] (at 50.0 µM), 80.6% (active). Also, the growth inhibition in test [3] (setting [7]) is 99% (active); in test [3] (setting [8]), 96% (active); in test [3] (at 50.0 µM) it was -4.5%; in test [4] (setting [7]), 95% (active); in test [4] (setting [8]), 96% (active); in test [4] (at 50.0 µM), 35.1%. Further, the growth inhibition in test [5] (setting [7]) is 99% (active); in test [5] (setting [8]), 90% (active); in test [5] (at 50.0 µM), 2.2%; in test [6] (setting [7]), 98% (active); in test [6] (setting [8]), 96% (active); in test [6] (at 50.0 µM), 4.65%.
Consider `O=C(CCl)c1ccc(O)cc1`, for which the growth inhibition in test [1] (setting [7]) was 16%; in test [1] (setting [8]) it was 96% (active); in test [1] (at 50.0 µM), 91.5% (active); in test [2] (setting [7]) it was 21%; in test [2] (setting [8]), 98% (active); in test [2] (at 50.0 µM), 98.2% (active). The growth inhibition in test [3] (setting [7]) was 31%; in test [3] (setting [8]), 97% (active); in test [3] (at 50.0 µM), 97.3% (active); in test [4] (setting [7]) it was 7%; in test [4] (setting [8]), 97% (active); in test [4] (at 50.0 µM), 89.2% (active). Also, the growth inhibition in test [5] (setting [7]) was 20%; in test [5] (setting [8]) it was 98% (active); in test [5] (at 50.0 µM) it was 96% (active); in test [6] (setting [7]), 22%; in test [6] (setting [8]), 98% (active); in test [6] (at 50.0 µM) it was 97.8% (active).
With `C/C1=C\[C@@H](O)C(=O)/C=C/C=C\c2csc(n2)[C@@H](C)NC(=O)C[C@@]2(CC1)S(=O)SC(=O)[C@]2(C)O` (stereo not given in full), the growth inhibition was 92% (active) in test [1] (setting [7]); 98% (active) in test [1] (setting [8]); 91.6% (active) in test [1] (at 50.0 µM); 98% (active) in test [2] (setting [7]); 99% (active) in test [2] (setting [8]); 92.5% (active) in test [2] (at 50.0 µM). In addition, the growth inhibition in test [3] (setting [7]) was 90% (active); in test [3] (setting [8]), 98% (active); in test [3] (at 50.0 µM), 92.2% (active); in test [4] (setting [7]), 97% (active); in test [4] (setting [8]) it was 98% (active); in test [4] (at 50.0 µM) it was 89.2% (active). Further, the growth inhibition in test [5] (setting [7]) was 94% (active); in test [5] (setting [8]) it was 98% (active); in test [5] (at 50.0 µM), 90.3% (active); in test [6] (setting [7]), 96% (active); in test [6] (setting [8]), 98% (active); in test [6] (at 50.0 µM) it was 85% (active).
For `COc1cc(CC(=O)N2CC2)cc(OC)c1OC`, the growth inhibition was -6% in test [1] (setting [7]); -1% in test [1] (setting [8]); 7.85% in test [1] (at 50.0 µM); 0% in test [2] (setting [7]); 8% in test [2] (setting [8]); -3.1% in test [2] (at 50.0 µM). In addition, the growth inhibition in test [3] (setting [7]) was -6%; in test [3] (setting [8]), 2%; in test [3] (at 50.0 µM) it was -13.6%; in test [4] (setting [7]) it was -7%; in test [4] (setting [8]) it was -3%; in test [4] (at 50.0 µM), 39.4%. Moreover, the growth inhibition in test [5] (setting [7]) was -5%; in test [5] (setting [8]), -1%; in test [5] (at 50.0 µM) it was 13.9%; in test [6] (setting [7]), -2%; in test [6] (setting [8]) it was -8%; in test [6] (at 50.0 µM), -13.8%.
As for `N=P(c1ccccc1)(c1ccccc1)c1ccccc1.[O]=[Cr](=[O])([OH])[O][Cr](=[O])(=[O])[OH]`, the growth inhibition in test [1] (setting [7]) was 9%; in test [1] (setting [8]), 80% (active); in test [1] (at 50.0 µM) it was 71.3% (active); in test [2] (setting [7]), 5%; in test [2] (setting [8]), 76% (active); in test [2] (at 50.0 µM), 26.4%. Also, the growth inhibition is 16% in test [3] (setting [7]); 91% (active) in test [3] (setting [8]); 37.3% in test [3] (at 50.0 µM); -4% in test [4] (setting [7]); 50% in test [4] (setting [8]); 8.95% in test [4] (at 50.0 µM). Besides, the growth inhibition is -4% in test [5] (setting [7]); 81% (active) in test [5] (setting [8]); 11.2% in test [5] (at 50.0 µM); 4% in test [6] (setting [7]); 57% in test [6] (setting [8]); 53.2% in test [6] (at 50.0 µM).
Consider `COc1cc(N(CCCl)CCCl)ccc1C=Nc1cccc(Cl)c1`, for which the growth inhibition in test [1] (setting [7]) is 5%; in test [1] (setting [8]) it was 45%; in test [1] (at 50.0 µM), 84% (active); in test [2] (setting [7]), -6%; in test [2] (setting [8]) it was 51%; in test [2] (at 50.0 µM) it was 62.6%. For the same compound, the growth inhibition in test [3] (setting [7]) was 1%; in test [3] (setting [8]), 7%; in test [3] (at 50.0 µM), 94% (active); in test [4] (setting [7]), 0%; in test [4] (setting [8]), 20%; in test [4] (at 50.0 µM), 81.6% (active). Further, the growth inhibition in test [5] (setting [7]) was 0%; in test [5] (setting [8]), 14%; in test [5] (at 50.0 µM) it was 87% (active); in test [6] (setting [7]), 17%; in test [6] (setting [8]), 87% (active); in test [6] (at 50.0 µM), 94.2% (active).
Regarding `CC(=O)[O][Hg][c]1ccccc1N`, the growth inhibition in test [1] (setting [7]) is 36%; in test [1] (setting [8]), 60%; in test [1] (at 50.0 µM), 91.6% (active); in test [2] (setting [7]), 36%; in test [2] (setting [8]), 64%; in test [2] (at 50.0 µM) it was 93.8% (active). For the same compound, the growth inhibition in test [3] (setting [7]) is 99% (active); in test [3] (setting [8]), 99% (active); in test [3] (at 50.0 µM), 93.7% (active); in test [4] (setting [7]) it was 46%; in test [4] (setting [8]) it was 99% (active); in test [4] (at 50.0 µM), 92% (active). Moreover, the growth inhibition in test [5] (setting [7]) was 99% (active); in test [5] (setting [8]), 98% (active); in test [5] (at 50.0 µM), 92.1% (active); in test [6] (setting [7]), 22%; in test [6] (setting [8]), 35%; in test [6] (at 50.0 µM) it was 91.7% (active).
In the case of `N#CC(=C=N)N=C(F)C(C#N)=C(C#N)C#N`, the growth inhibition in test [1] (setting [7]) is -1%; in test [1] (setting [8]) it was 68%; in test [1] (at 50.0 µM) it was 87% (active); in test [2] (setting [7]), -2%; in test [2] (setting [8]), 88% (active); in test [2] (at 50.0 µM) it was 82.6% (active). Further, the growth inhibition in test [3] (setting [7]) was 13%; in test [3] (setting [8]), 86% (active); in test [3] (at 50.0 µM) it was 73.2% (active); in test [4] (setting [7]), 7%; in test [4] (setting [8]), 94% (active); in test [4] (at 50.0 µM) it was 90.3% (active). The growth inhibition in test [5] (setting [7]) is 6%; in test [5] (setting [8]) it was 77% (active); in test [5] (at 50.0 µM), 86.8% (active); in test [6] (setting [7]) it was 25%; in test [6] (setting [8]) it was 93% (active); in test [6] (at 50.0 µM), 94.8% (active).
